# Assay results taken from PubChem BioAssay AID624483 (NMMLSC, 2012).
# Hit rate of the full screen: of about 360,000 compounds, about 11,000 (3.1%) were called active. Inconclusive results (about 2%) are left out. Cut-off read from the data, not from the text of the source: active = fluorescence intensity above about 16000; inconclusive = no clear call, values can overlap the other calls; inactive = below that. For the sample, actives were picked, then their nearest neighbours and some compounds at random.
# Experiment: compound fluorescence in toxin protease inhibitor counterscreen, primary screen, artefact control for toxin protease inhibitor project, biochemical, multiplex microsphere, HTS (AID 624483)
# Conditions: compound autofluorescence counterscreen, microsphere flow cytometry; stronger effect = higher value
row,Compound,fluorescence intensity
1,COc1cc(NC(=O)c2ccccc2)c(OC)cc1NC(=O)Cc1ccccc1,4090 (inactive)
2,O=C(CCNC(=O)c1ccc(Cl)cc1)NC1CCCc2ccccc21 (centres undefined),5920 (inactive)
3,CCOc1ncccc1C(=O)N(C)CC(=O)Nc1ccc(F)cc1,2630 (inactive)
4,CN(C1CCS(=O)(=O)C1)S(=O)(=O)c1ccc2ccccc2c1 (centres undefined),5860 (inactive)
5,COc1ccc(NC(=S)N2CCc3cc(OC)c(OC)cc3C2)cc1,5760 (inactive)
6,CC(=O)N1Cc2cc(C(=O)NCc3cccc(F)c3)nc(-c3cccc(C4=CCCCC4)c3)c2[C@H]1CCO,5630 (inactive)
7,CC(C)(C)NC(=O)CN(Cc1cccs1)C(=O)CNS(=O)(=O)c1ccccc1,22000 (active)
8,Cc1cccc(NC(=O)C2CCCN2S(=O)(=O)c2ccc(F)cc2)c1C (centres undefined),12300 (inactive)
9,Clc1ncn(CCOc2ccccc2)c1Cl,3990 (inactive)
10,COc1cc(/C=N/N2CCN(c3ccccc3)CC2)ccc1OC(C)=O,4030 (inactive)
11,CN1CCCN(S(=O)(=O)c2ccc3c(c2)OCCO3)CC1,22400 (active)
12,CC1CCC(NS(=O)(=O)c2ccc3c(c2)n(C)c(=O)c(=O)n3C)CC1 (centres undefined),22600 (active)
13,COC(=O)c1sccc1NC(=O)c1ccc(Cl)cc1,2980 (inactive)
14,CCCOc1ccc(F)cc1-c1cc(C(=O)NCc2ccc(F)cc2)[nH]n1,3970 (inactive)
15,CCOC(=O)c1cccc(NC(=O)CCc2c(C)nc3ncnn3c2C)c1,17600 (active)
16,O=C(CCc1ccc(S(=O)(=O)N2CCOCC2)cc1)Nc1ccc2ccccc2c1,21400 (active)
17,CCOn1c(SC(C)C)nc2ccccc2c1=O,10100 (inactive)
18,CCc1nc2ccc(C(=O)N(C)CCN(C)C)cn2c1N(CC)CCOC,3650 (inactive)
19,O=C(Oc1ccccc1)c1ccc2nccnc2c1,16700 (active)
20,Cc1ccc(S(=O)(=O)N2CCN(C(=O)Cn3c(=O)cnc4ccccc43)CC2)c(C)c1,5660 (inactive)
21,COc1cccc(N(CC(=O)N2CCc3ccccc3C2)S(C)(=O)=O)c1,22900 (active)
22,Cc1nnsc1C(=O)Nc1cccc(Cl)c1C,4480 (inactive)

row,Compound,fluorescence intensity
1,NC(=O)c1sc2nc3c(c(-c4ccccc4)c2c1N)CCC3,24800 (active)
2,CCCOc1ccc(F)cc1-c1cc(C(=O)Nc2ccc(F)cc2)[nH]n1,3520 (inactive)
3,Nc1ncnc2c1ncn2[C@@H]1O[C@H](CNC(=O)[C@H](N)Cc2cccnc2)[C@@H](O)[C@H]1O,6300 (inactive)
4,Cc1cc(=O)oc2cc(NC(=O)C(C)Oc3ccccc3)ccc12 (centres undefined),5330 (inactive)
5,O=C1NC[C@H](CCCCN2C[C@H](Cc3ccc(O)cc3)N(CC3CCCCC3)C(=O)C2=O)N(CCc2ccccc2)C1=O,4980 (inactive)
6,COc1cccc(CNC(=O)[C@@H]2CCCN2C(=O)[C@@H]2CCCN2C(=O)c2ccccc2)c1,6440 (inactive)
7,CCCc1c(-c2ccccc2F)ncn1Cc1ccccc1OC,6360 (inactive)
8,COc1ccc(C(=O)Nc2cc(S(=O)(=O)N3CCCC3)ccc2Cl)cc1,3660 (inactive)
9,CC(C)CN(C(=O)Cn1c(=O)cnc2ccccc21)C1CCS(=O)(=O)C1 (centres undefined),7550 (inactive)
10,O=C(CSc1nc2ccccc2o1)N1CCN(c2ccc(Cl)cc2)CC1,6400 (inactive)
11,COC(=O)c1ccc(CN2C(=O)C(Cc3ccccc3)ON=C2c2ncccc2C)o1 (centres undefined),4970 (inactive)
12,CCC(=O)N(CCc1ccccc1)Cc1cc2cc(C)ccc2[nH]c1=O,3090 (inactive)
13,CC(C)(C)OC(=O)N/N=C/c1ccc(C(=O)O)cc1,2640 (inactive)
14,COc1ccc(C(=O)N2CCCN(C)CC2)c(OC)c1,4060 (inactive)
15,O=C(NCc1ccc2c(c1)OCO2)C12CC3CC(CC(C3)C1)C2,21300 (active)
16,CCOc1cc2[nH]c(=O)n(Cc3ccc(C(=O)NCCCN4CCCC4=O)cc3)c(=O)c2cc1OCC,4740 (inactive)
17,O=C(Nc1ccc2c(c1)CCC2)c1ccc(Br)s1,4300 (inactive)
18,O=c1ccc(S(=O)(=O)N2CCCC2)cn1Cc1nc(-c2ccccc2)no1,3920 (inactive)
19,CC(C)CC1C(=O)N(Cc2cn(Cc3ccco3)nn2)CCS(=O)(=O)N1Cc1ccc(-c2ccc(Cl)c(Cl)c2)cc1 (centres undefined),3840 (inactive)
20,COC(=O)c1nc(NC(=O)c2ccc(F)cc2)n[nH]1,3910 (inactive)
21,Cc1ccc(S(=O)(=O)N(Cc2cc3ccccc3[nH]c2=O)CC2CCCO2)cc1 (centres undefined),3240 (inactive)
22,COc1ccc([C@H]2CC(=O)C[C@@H](CCn3cc(CC4CCCC4)nn3)O2)cc1,5900 (inactive)
